From PubChem BioAssay
Values joined by “and” are separate entries in the source; they are usually repeats but may differ in a detail not shown here. Equal entries are not always repeated. For part of these data: Entries with a potency or affinity are not part of this list. Active and inactive are the calls of the source. Unless noted, how the calls were made is not given here.

How the values were obtained:
[1] = antimalarial activity against Dd2 strain (AID 2302;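 active means growth inhibition above 50% at the single 2 µM test dose, taken to imply half-maximal potency below 2 µM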;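 further: 0% = DMSO untreated growth and 100% = chloroquine plus artemisinin killed control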); conditions: P. falciparum Dd2 in RBCs, LDH growth readout, 72 h; at 2 µM; active compounds read high
[2] = HepG2 cytotoxicity, primary screen, cytotoxicity control for P. falciparum antimalarial project, cell-based, ATP luminescence (AID 2303;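 active means inhibition above 50%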;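 further: 0% = DMSO wells and 100% = digitonin-killed cells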); conditions: HepG2 viability, 24-48 h, at 10 µM, active compounds read high
[3] = biological target: L-lactate dehydrogenase (Plasmodium falciparum (isolate CDC / Honduras)) (UniProt Q27743); assay: PfLDH activity inhibition – cell lysate, 3D7 strain, counter-screen for P. falciparum growth inhibition project (AID 2304);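 further: 0% = vehicle and 100% = reference inhibitor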; conditions: P. falciparum 3D7 crude extract, LDH APAD/NBT absorbance; at 2 µM; active compounds read high
[4] = inhibition of 3D7 malaria parasite growth – strain 3D7 (AID 2306);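 further: 0% = DMSO wells and 100% = chloroquine plus artemisinin control wells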; conditions: P. falciparum 3D7 erythrocytic growth, LDH absorbance, 72 h; at 2 µM; active compounds read high
[5] = biological target: Calcium-dependent protein kinase 1 (Plasmodium falciparum (isolate 3D7)) (UniProt P62344); assay: PfCDPK1 kinase inhibitors, biochemical, TCAMS library (AID 1159585; cut-off not given, nearly all actives have IC50 up to about 0.98 µM;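 further: inhibitors leave more ATP so luminescence rises with inhibition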); conditions: recombinant PfCDPK1, Kinase-Glo ATP depletion luminescence
[6] = biological target: Plasmodium falciparum protein kinase 6 (PK6, PF3D7_1337100) (UniProt Q8IDW1); assay: PfPK6 kinase inhibitors, biochemical, TCAMS library (AID 1159586); conditions: recombinant PfPK6, Kinase-Glo ATP depletion luminescence
[7] = biological target: Protein kinase 7 (PK7), Plasmodium falciparum 3D7 (PF3D7_0213400) (UniProt Q7YTF7); assay: inhibition of Plasmodium PK7 catalytic activity – biochemical, TCAMS antimalarial set, Kinase-Glo luminescence (AID 1159587); conditions: recombinant PfPK7, Kinase-Glo ATP depletion luminescence
[8] = biological target: Calcium-dependent protein kinase 4 (Plasmodium falciparum (isolate 3D7)) (UniProt Q8IBS5); assay: PfCDPK4 kinase inhibitors, biochemical, TCAMS library (AID 1159588; cut-off not given, nearly all actives have IC50 up to about 0.91 µM); conditions: recombinant PfCDPK4, Kinase-Glo ATP depletion luminescence
Calcium-dependent protein kinase 4 (Plasmodium falciparum (isolate 3D7)), sequence (Q8IBS5 whole entry, looked up): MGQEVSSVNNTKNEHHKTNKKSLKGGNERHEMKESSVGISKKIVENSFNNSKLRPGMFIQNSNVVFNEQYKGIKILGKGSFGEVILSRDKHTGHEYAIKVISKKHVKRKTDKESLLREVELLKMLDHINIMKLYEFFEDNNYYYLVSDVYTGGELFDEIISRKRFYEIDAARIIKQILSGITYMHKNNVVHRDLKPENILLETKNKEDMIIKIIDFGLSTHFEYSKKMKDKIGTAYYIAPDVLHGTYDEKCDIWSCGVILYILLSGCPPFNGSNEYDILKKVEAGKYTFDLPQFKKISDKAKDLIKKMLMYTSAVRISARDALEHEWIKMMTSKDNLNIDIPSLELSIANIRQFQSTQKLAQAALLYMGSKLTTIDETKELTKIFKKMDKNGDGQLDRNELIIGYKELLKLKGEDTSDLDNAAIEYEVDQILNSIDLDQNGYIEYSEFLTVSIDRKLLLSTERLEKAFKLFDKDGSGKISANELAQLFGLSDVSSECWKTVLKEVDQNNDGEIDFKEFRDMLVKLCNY

Protein kinase 7 (PK7), Plasmodium falciparum 3D7 (PF3D7_0213400), sequence (Q7YTF7 1-343): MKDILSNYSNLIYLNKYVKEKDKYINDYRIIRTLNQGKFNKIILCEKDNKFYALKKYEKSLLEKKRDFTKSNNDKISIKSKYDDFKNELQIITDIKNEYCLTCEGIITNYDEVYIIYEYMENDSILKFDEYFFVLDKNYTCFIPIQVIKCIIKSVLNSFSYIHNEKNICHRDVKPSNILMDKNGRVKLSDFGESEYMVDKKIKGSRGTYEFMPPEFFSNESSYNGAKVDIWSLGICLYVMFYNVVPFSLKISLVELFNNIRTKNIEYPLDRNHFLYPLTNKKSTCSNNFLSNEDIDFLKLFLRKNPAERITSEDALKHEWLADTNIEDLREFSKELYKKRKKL
Plasmodium falciparum protein kinase 6 (PK6, PF3D7_1337100), sequence (Q8IDW1 1-305): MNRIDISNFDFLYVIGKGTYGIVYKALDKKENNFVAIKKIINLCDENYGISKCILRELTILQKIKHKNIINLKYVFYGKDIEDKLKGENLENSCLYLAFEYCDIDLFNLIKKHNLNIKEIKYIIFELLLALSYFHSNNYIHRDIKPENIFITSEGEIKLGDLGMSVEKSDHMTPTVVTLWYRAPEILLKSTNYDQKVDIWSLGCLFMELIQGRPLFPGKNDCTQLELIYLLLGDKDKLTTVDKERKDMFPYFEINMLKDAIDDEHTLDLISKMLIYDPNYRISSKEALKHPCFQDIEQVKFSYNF
Calcium-dependent protein kinase 1 (Plasmodium falciparum (isolate 3D7)), sequence (P62344 whole entry, looked up): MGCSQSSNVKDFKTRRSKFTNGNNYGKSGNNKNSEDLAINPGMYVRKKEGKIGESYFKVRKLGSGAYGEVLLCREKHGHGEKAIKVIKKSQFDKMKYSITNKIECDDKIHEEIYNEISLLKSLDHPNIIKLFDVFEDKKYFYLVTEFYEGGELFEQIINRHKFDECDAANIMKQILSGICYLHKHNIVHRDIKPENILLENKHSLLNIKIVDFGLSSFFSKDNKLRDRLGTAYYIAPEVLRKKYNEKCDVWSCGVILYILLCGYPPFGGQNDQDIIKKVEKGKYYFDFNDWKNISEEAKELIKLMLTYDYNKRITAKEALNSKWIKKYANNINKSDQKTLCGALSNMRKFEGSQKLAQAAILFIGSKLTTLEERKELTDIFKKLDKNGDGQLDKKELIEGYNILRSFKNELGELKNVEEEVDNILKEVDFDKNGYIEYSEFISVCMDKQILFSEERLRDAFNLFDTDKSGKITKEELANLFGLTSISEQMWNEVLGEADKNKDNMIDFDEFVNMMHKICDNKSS
L-lactate dehydrogenase (Plasmodium falciparum (isolate CDC / Honduras)), sequence (Q27743 whole entry, looked up): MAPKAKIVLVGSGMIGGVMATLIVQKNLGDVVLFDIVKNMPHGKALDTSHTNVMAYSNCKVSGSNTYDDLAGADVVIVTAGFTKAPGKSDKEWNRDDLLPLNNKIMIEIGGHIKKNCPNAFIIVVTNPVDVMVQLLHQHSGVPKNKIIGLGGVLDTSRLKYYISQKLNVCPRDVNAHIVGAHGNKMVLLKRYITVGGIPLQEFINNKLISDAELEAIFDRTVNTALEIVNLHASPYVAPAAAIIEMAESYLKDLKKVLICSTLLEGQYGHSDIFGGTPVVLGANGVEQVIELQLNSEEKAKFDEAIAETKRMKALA

COc1ccc(OC)c(CNCC(O)c2cc(C(F)(F)F)cc(C(F)(F)F)c2)c1 (configuration not stated)
active: growth inhibition [1] 100% | growth inhibition [4] 92%
inactive: inhibition [2] 7% | inhibition [3] 6% | outcome [5] | outcome [6] | outcome [7] | outcome [8]

COc1ccc(N(c2nc(-c3cc(Cl)ccc3Cl)cs2)C2CCNCC2)cc1
active: growth inhibition [4] 91%
inactive: growth inhibition [1] 4% | inhibition [2] 17% | inhibition [3] -2% | outcome [5] | outcome [6] | outcome [7] | outcome [8]

O=C(O)c1ccc2nc(-c3ccc(-c4ccccc4)cc3)n(C3CCN(Cc4ccc(-c5ncc[nH]5)cc4)CC3)c2c1
inactive: inhibition [2] 3% | inhibition [3] 1% | outcome [5] | outcome [6] | outcome [7] | outcome [8]
active: growth inhibition [1] 99% | growth inhibition [4] 91%

CCCCCC(C)C(C)c1cc(O)c2c(c1)O[C@@]1(C(C)C)CC(O)[C@H](C)[C@@H]2C1 (some centres not stated)
active: growth inhibition [1] 87% | growth inhibition [4] 93%
inactive: inhibition [2] 1% | inhibition [3] -3% | outcome [5] | outcome [6] | outcome [7] | outcome [8]

CN(c1cc(NC(=O)c2ccc(F)cc2)ccn1)C1CCN(Cc2ccc(C#N)cc2)CC1
active: growth inhibition [1] 54% | growth inhibition [4] 87%
inactive: inhibition [2] 13% | inhibition [3] 2% | outcome [5] | outcome [6] | outcome [7] | outcome [8]

CCCCCc1cc(O)c2c3c(c(=O)oc2c1)CN(C)CC3
inactive: inhibition [2] 4% | inhibition [3] 4% | outcome [5] | outcome [6] | outcome [7] | outcome [8]
active: growth inhibition [1] 99% | growth inhibition [4] 101%

COC(=O)c1ccc(CC(C)NCC(O)c2cccc(SC(F)(F)F)c2)cc1 (configuration not stated)
active: growth inhibition [1] 72% | growth inhibition [4] 96%
inactive: inhibition [2] 7% | inhibition [3] -2% | outcome [5] | outcome [6] | outcome [7] | outcome [8]

CC[C@H]1CN2CC[C@H]1C[C@H]2[C@H](O)c1cc(-c2ccc(F)cc2)nc2ccc(OC)cc12
active: growth inhibition [1] 98% | growth inhibition [4] 99%
inactive: inhibition [2] 34% | inhibition [3] 5% | outcome [5] | outcome [6] | outcome [7] | outcome [8]

CS(=O)(=O)Nc1ccc2[nH]cc(C3CCN(CC4CCC(NC(=O)/C=C/c5ccccc5Cl)CC4)CC3)c2c1 (configuration not stated)
inactive: growth inhibition [1] 7% | inhibition [2] 12% | inhibition [3] 2% | outcome [5] | outcome [6] | outcome [7] | outcome [8]
active: growth inhibition [4] 96%

NC(=O)c1ccc2[nH]cc(C3CCN(CC4CCC(NC(=O)/C=C/c5ccc(Cl)c(Cl)c5)CC4)CC3)c2c1 (configuration not stated)
active: growth inhibition [4] 101% and 100%
inactive: growth inhibition [1] 26% and 32% | inhibition [2] 11% and -1% | inhibition [3] 5% and -8% | outcome [5] | outcome [6] | outcome [7] | outcome [8]

Cc1ccc(C2(O)C[C@H]3CC[C@@H](C2)N3C)cc1 (some centres not stated)
inactive: growth inhibition [1] 16% | inhibition [2] -6% | inhibition [3] -4% | outcome [5] | outcome [6] | outcome [7] | outcome [8]
active: growth inhibition [4] 92%

COCC(=O)N(Cc1ccccc1-c1cccc(CNCCc2ccccc2)c1)C1CCN(Cc2ccccc2)CC1
active: growth inhibition [4] 93%
inactive: growth inhibition [1] 36% | inhibition [2] 21% | inhibition [3] 3% | outcome [5] | outcome [6] | outcome [7] | outcome [8]

O=c1c2ccccc2nc(C=Cc2ccc([N+](=O)[O-])cc2)n1-c1ccccn1
inactive: inhibition [2] 5% | inhibition [3] -1% | outcome [5] | outcome [6] | outcome [7] | outcome [8]
active: growth inhibition [1] 96% | growth inhibition [4] 98%

CC(=O)C1(c2ccccc2)CCN(CCC2(c3ccc(Cl)c(Cl)c3)CN(C(=O)Nc3cccc(C(F)(F)F)c3)CCO2)CC1 (configuration not stated)
inactive: inhibition [2] 24% | inhibition [3] 8% | outcome [5] | outcome [6] | outcome [7] | outcome [8]
active: growth inhibition [1] 66% | growth inhibition [4] 95%

CC(Cc1ccc(C2=CCNCC2)cc1)NCC(O)c1cccc(C(F)(F)F)c1 (configuration not stated)
inactive: growth inhibition [1] -2% | inhibition [2] 27% | inhibition [3] 0% | outcome [5] | outcome [6] | outcome [7] | outcome [8]
active: growth inhibition [4] 89%

COC(=O)c1ccc(C[C@@H](C)NC[C@H](O)c2cccc(C(F)(F)F)c2)cc1
active: growth inhibition [1] 93% and 87% | growth inhibition [4] 97%
inactive: inhibition [2] 1% and -5% | inhibition [3] -6% and -2% | outcome [5] | outcome [6] | outcome [7] | outcome [8]

COC(=O)/C=C/c1ccc(CC(C)NCC(O)c2cccc(Cl)c2)cc1 (configuration not stated)
inactive: inhibition [2] 2% | inhibition [3] 5% | outcome [5] | outcome [6] | outcome [7] | outcome [8]
active: growth inhibition [1] 73% | growth inhibition [4] 99%

C/C=C1/CN2CC[C@H]1C[C@H]2[C@H](O)c1ccnc2ccc(O)cc12
active: growth inhibition [4] 99%
inactive: growth inhibition [1] 11% | inhibition [2] -2% | inhibition [3] -3% | outcome [5] | outcome [6] | outcome [7] | outcome [8]

Cc1[nH]c2cc(F)ccc2c1C1=CCN(CCCCC2(C)C(=O)Nc3ccccc32)CC1 (configuration not stated)
inactive: inhibition [2] 13% | inhibition [3] -8% | outcome [5] | outcome [6] | outcome [7] | outcome [8]
active: growth inhibition [1] 90% | growth inhibition [4] 93%

Cc1[nH]c2ccc([N+](=O)[O-])cc2c1C1=CCN(C)CC1
active: growth inhibition [1] 68% | growth inhibition [4] 86%
inactive: inhibition [2] 6% | inhibition [3] 4% | outcome [5] | outcome [6] | outcome [7] | outcome [8]

Cc1[nH]c2ccccc2c1C1=CCN(CCN2CCOc3c(Br)cccc3C2=O)CC1
active: growth inhibition [1] 76% | growth inhibition [4] 97%
inactive: inhibition [2] 15% | inhibition [3] -3% | outcome [5] | outcome [6] | outcome [7] | outcome [8]

Cc1cccc2c(C3CCN(CC4CCC(NC(=O)/C=C/c5ccc(Cl)c(Cl)c5)CC4)CC3)c[nH]c12 (configuration not stated)
active: inhibition [2] 97% | growth inhibition [4] 92%
inactive: growth inhibition [1] 49% | inhibition [3] -4% | outcome [5] | outcome [6] | outcome [7] | outcome [8]

COc1cccc(CCNC(C)Cc2ccc(OCCCCOc3ccccc3)cc2)c1 (configuration not stated)
active: growth inhibition [1] 90% | inhibition [2] 100% | growth inhibition [4] 97%
inactive: inhibition [3] 5% | outcome [5] | outcome [6] | outcome [7] | outcome [8]

COc1ccc(C(=O)[C@H]2C[C@@H]2CN2CC=C(c3c(C)[nH]c4ccccc34)CC2)cc1
inactive: inhibition [2] 16% | inhibition [3] -6% | outcome [5] | outcome [6] | outcome [7] | outcome [8]
active: growth inhibition [1] 94% | growth inhibition [4] 96%

O=C(COc1ccc(Cl)cc1)N1CCC(CN2CCC(c3c[nH]c4ccccc34)CC2)CC1
active: growth inhibition [4] 89%
inactive: growth inhibition [1] 13% | inhibition [2] 48% | inhibition [3] 1% | outcome [5] | outcome [6] | outcome [7] | outcome [8]

COCCNCc1cccc(-c2ccccc2CN(C(=O)Nc2ccccc2)C2CCN(Cc3ccccc3)CC2)c1
inactive: inhibition [2] 30% | inhibition [3] 1% | outcome [5] | outcome [6] | outcome [7] | outcome [8]
active: growth inhibition [1] 51% | growth inhibition [4] 96%

CC(=O)N(Cc1cccc(-c2cccc(CNCc3ccc4c(c3)OCO4)c2)c1)C1CCN(Cc2ccccc2)CC1
inactive: growth inhibition [1] 21% | inhibition [2] 16% | inhibition [3] -5% | outcome [5] | outcome [6] | outcome [7] | outcome [8]
active: growth inhibition [4] 95%

CC(Cc1ccc(OCCCCOc2ccccc2)cc1)NCCc1ccccc1Cl (configuration not stated)
inactive: inhibition [3] 1% | outcome [5] | outcome [6] | outcome [7] | outcome [8]
active: growth inhibition [1] 58% | inhibition [2] 100% | growth inhibition [4] 97%

N=c1c2c(n(Cc3ccc(Cl)cc3Cl)c3c1CCC3)CCCC2
active: growth inhibition [1] 73% | growth inhibition [4] 94%
inactive: inhibition [2] -5% | inhibition [3] 3% | outcome [5] | outcome [6] | outcome [7] | outcome [8]

COc1ccc(C(=O)[C@H]2C[C@@H]2CN2CC=C(c3c[nH]c4ccccc34)CC2)cc1
inactive: inhibition [2] 12% | inhibition [3] 1% | outcome [5] | outcome [6] | outcome [7] | outcome [8]
active: growth inhibition [1] 89% | growth inhibition [4] 95%

CN(C)CCCOc1ccc(CN2CCC(c3c[nH]c4ccc(NCC5CCCCC5)cc34)CC2)cc1
inactive: inhibition [3] 3% | outcome [5] | outcome [6] | outcome [7] | outcome [8]
active: growth inhibition [1] 99% | inhibition [2] 58% | growth inhibition [4] 99%

CC(Cc1ccc(-c2nc3ccccc3[nH]2)cc1)NCC(O)c1cccc(C(F)(F)F)c1 (configuration not stated)
inactive: inhibition [2] 33% | inhibition [3] 4% | outcome [5] | outcome [6] | outcome [7] | outcome [8]
active: growth inhibition [1] 90% | growth inhibition [4] 97%

CC[C@H]1CN2CC[C@H]1C[C@H]2[C@H](O)c1cc(/C=C/c2ccccc2)nc2ccc(OC)cc12
active: growth inhibition [1] 99% | growth inhibition [4] 99%
inactive: inhibition [2] 16% | inhibition [3] -1% | outcome [5] | outcome [6] | outcome [7] | outcome [8]

CCCCCCC(C)c1cc(O)c2c(c1)OC(C)(C)c1ccncc1-2 (configuration not stated)
active: growth inhibition [1] 61% | growth inhibition [4] 100%
inactive: inhibition [2] -3% | inhibition [3] -4% | outcome [5] | outcome [6] | outcome [7] | outcome [8]

FC(F)(F)c1cccc(N2CCC(CN3CCC(c4c[nH]c5ccccc45)CC3)CC2)n1
inactive: growth inhibition [1] 10% | inhibition [2] 41% | inhibition [3] -3% | outcome [5] | outcome [6] | outcome [7] | outcome [8]
active: growth inhibition [4] 84%

CNCCCN(C)C(=O)Oc1c(Br)c(C)nc(C)c1-c1ccc(Oc2ccc(OC(F)(F)F)cc2)cc1
inactive: inhibition [2] 17% | inhibition [3] 3% | outcome [5] | outcome [6] | outcome [7] | outcome [8]
active: growth inhibition [1] 96% | growth inhibition [4] 96%

CCCCOC(C(=O)OCC1CCCN1C)(c1ccccc1)c1ccccc1 (configuration not stated)
active: growth inhibition [4] 100%
inactive: growth inhibition [1] 2% | inhibition [2] 3% | inhibition [3] 6% | outcome [5] | outcome [6] | outcome [7] | outcome [8]

Cc1ccc(CC(C)NC[C@H](O)c2cccc(Cl)c2)cc1 (some centres not stated)
inactive: growth inhibition [1] 47% | inhibition [2] 15% | inhibition [3] -3% | outcome [5] | outcome [6] | outcome [7] | outcome [8]
active: growth inhibition [4] 96%

CC(Cc1ccc(OCCCCOc2ccccc2)cc1)NCCCn1ccnc1 (configuration not stated)
active: growth inhibition [1] 101% | inhibition [2] 100% | growth inhibition [4] 101%
inactive: inhibition [3] 0% | outcome [5] | outcome [6] | outcome [7] | outcome [8]
